# In ChEMBL document CHEMBL1157539, “Thousands of chemical starting points for antimalarial lead identification” (Nature, 2010):
# “And” between values parts separate entries of the source, which are not always exact repeats. Equal entries are not always repeated.
# What was measured:
# Assay type in all cases: functional
# [1] = tested on: Plasmodium falciparum; test: GSK_TCMDC: Inhibition of Plasmodium falciparum 3D7 in whole red blood cells, using parasite LDH activity as an index of growth. Test compounds present at 2uM
# [2] = tested on: Plasmodium falciparum; test: GSK_TCMDC: Inhibition of Plasmodium falciparum Dd2 in whole red blood cells, using parasite LDH activity as an index of growth. Test compounds present at 2uM
# [3] = tested on: HepG2; test: GSK_TCMDC: Percent inhibition of human HepG2 cell line. Test compounds present at 10uM.
SMILES,Inhibition [1],Inhibition [2],Inhibition [3]
COc1ccc(CN2CCN(CCOC(c3ccc(F)cc3)c3ccc(F)cc3)CC2)c(O)c1,97%,97%,6%
CN1CC=C(c2c[nH]c3ccc(-c4ccccc4)cc23)CC1,93%,60%,14%
COC(=O)c1ccc(CC(C)NCC(O)c2cccc3ccccc23)cc1 (configuration not stated),96%,82%,3%
COc1ccc(C[C@@H](C)NC[C@H](O)c2cccc(Cl)c2)cc1F,89%,75%,6%
Br.CC[C@H]1CN2CCc3cc(OC)c(OC)cc3[C@@H]2C[C@@H]1C[C@H]1NCCc2c1cc(OC)c(O)c2I,100%,100%,54%
CN1C(=O)OC[C@@H]1Cc1ccc2[nH]cc(C3=CCN(Cc4ccccc4)CC3)c2c1,86%,66%,4%
O=C(NC1CCC(CN2CCC(c3c[nH]c4ccccc34)CC2)CC1)c1cnn(-c2ccccc2)c1-c1ccccc1Cl (configuration not stated),95%,11%,66%
C=C[C@H]1CN2CC[C@H]1C[C@H]2[C@H](OS(=O)(=O)O)c1ccnc2ccccc12,99%,15%,8%
COc1ccc(OC)c(C=CC(=O)NC2CCC(CN3CCC(c4c[nH]c5ccccc45)CC3)CC2)c1 (configuration not stated),98%,62%,43%
CC[C@H]1CN2CC[C@H]1C[C@H]2[C@H](O)c1cc(-c2ccccc2C(F)(F)F)nc2ccc(OC)cc12.Cl,98%,99%,0%
COc1cccc(C=CC(=O)NC2CCC(CN3CCC(c4c[nH]c5ccccc45)CC3)CC2)c1OC (configuration not stated),100%,40%,37%
Cn1cc(CN2CCC(CCOC(c3ccccc3)c3ccccc3)CC2)cn1,99%,100%,27%
CC(Cc1ccc(OCCCCOc2ccccc2)cc1)NCCCN1CCOCC1 (configuration not stated),98%,78%,98%
O=C(/C=C/c1ccc(Cl)c(Cl)c1)N1CCC(CN2CCC(c3c[nH]c4ccc(NS(=O)(=O)c5cccs5)cc34)CC2)CC1,100%,100%,17%
COc1cc(C=CC(=O)N2CCC(CN3CCC(c4c[nH]c5ccccc45)CC3)CC2)cc(OC)c1,95%,8%,19%
Cc1c(C(=O)NC2CCC(CN3CCC(c4c[nH]c5ccccc45)CC3)CC2)cnn1-c1c(Cl)cc(Cl)cc1Cl (configuration not stated),100%,97%,53%
CC1=C(C(=O)NC2CCC(CN3CCC(c4c[nH]c5ccccc45)CC3)CC2)Cc2ccccc21 (configuration not stated),97% and 99%,15% and 24%,41% and 37%
CCCCCCCn1c(=O)c(C(=O)Nc2c(C)cccc2C)c(O)c2ccccc21,90%,42%,6%
O=C(/C=C/c1ccc(Cl)c(Cl)c1)NCCCCCN1C2CCC1CC(c1c[nH]c3ccc(O)cc13)C2 (configuration not stated),100% and 91%,0% and 20%,9% and 26%
Cn1c(C2CC3CCC(C2)N3CC2CCC(NC(=O)/C=C/c3ccc(Cl)c(Cl)c3)CC2)nc2ccccc21 (configuration not stated),100%,51%,50%
CC(C)CCNC(=O)c1cc(C(=O)c2cc(F)ccc2O)cn(CCC(C)C)c1=O,100%,45%,14%
CC[C@H]1CN2CC[C@@H]1C[C@H]2[C@H](O)c1cc(-c2ccccc2)nc2ccc(O)cc12.Cl,99%,99%,14%
C/C=C1\CN2CC[C@H]1C[C@@H]2[C@@H](O)c1ccnc2ccc(O)cc12,98%,0%,0%
CN1CCC(O)(c2ccc(Br)cc2)C(C(O)c2ccc(Br)cc2)C1.CS(=O)(=O)O (configuration not stated),98%,99%,28%
O=C(NC1CCC(CN2CCC(c3c[nH]c4ccccc34)CC2)CC1)c1[nH]c(=O)[nH]c(=O)c1F (configuration not stated),99%,59%,5%
O=C(/C=C/c1ccc(Cl)c(Cl)c1)Nc1cccc(CN2CCC(c3c[nH]c4ccccc34)CC2)c1,99%,91%,15%
CC(C)c1ccc(C=CC(=O)NC2CCC(CN3CCC(c4c[nH]c5ccccc45)CC3)CC2)cc1 (configuration not stated),100%,85%,50%
O=C(/C=C/c1ccc(Cl)c(Cl)c1)N1CCC(CN2CCC(c3c(-c4ccccc4)[nH]c4ccccc34)CC2)CC1,100%,99%,43%
CCOC(C(=O)OCC1CCCN(C)C1)(c1ccccc1)c1ccccc1 (configuration not stated),98%,3%,13%
